The campaign covered roughly 5,500 compounds. About 2,000 (36%) were called active. Another 18% or so got no clear call; they are omitted. Cut-off read from the data, not from the text of the source: active = normalized growth mostly below about 0.91 (no sharp cut-off); inconclusive = no clear call, values can overlap the other calls; inactive = mostly above about 0.92. Some of the results follow.
Test: chemical genetic growth profiling, strain panel (AID 1159580);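 note: tested at 20 µM; growth read once vehicle control cultures reached saturation at 30 °C; 1 = growth at the plate median or of vehicle wells; lower values mean less growth of the strain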
Conditions: S. cerevisiae deletion strains, growth OD

Measured: normalized growth

N#C/C(N=Cc1cc(Cl)cc(Cl)c1O)=C(\C#N)N=Cc1cc(Cl)cc(Cl)c1O
inactive: locus YAR019C, strain CDC15, active compounds read low 0.923 | locus YBL105C, strain PKC1, active compounds read low 0.929 | locus YBR135W, strain CKS1, active compounds read low 0.927 | locus YBR136W, strain MEC1, active compounds read low 0.917 | locus YBR160W, strain CDC28, active compounds read low 0.922 | locus YDL017W, strain CDC7, active compounds read low 0.923 | locus YDL028C, strain MPS1, active compounds read low 0.915 | locus YDL101C, strain DUN1, active compounds read low 0.954 | locus YDL108W, strain KIN28, active compounds read low 0.926 | locus YDL132W, strain cdc53, active compounds read low 0.943 | locus YDL214C, strain PRR2, active compounds read low 0.754 | locus YDR052C, strain DBF4, active compounds read low 0.936 | locus YDR054C, strain cdc34, active compounds read low 0.916 | locus YDR226W, strain ADK1, active compounds read low 0.925 | locus YER123W, strain YCK3, active compounds read low 0.735 | locus YER133W, strain GLC7, active compounds read low 0.725 | locus YFL009W, strain cdc4, active compounds read low 0.931 | locus YFL029C, strain CAK1, active compounds read low 0.929 | locus YFR003C, strain YPI1, active compounds read low 0.914 | locus YFR019W, strain FAB1, active compounds read low 0.912 | locus YFR028C, strain CDC14, active compounds read low 0.931 | locus YIL147C, strain SLN1, active compounds read low 0.914 | locus YJL128C, strain PBS2, active compounds read low 0.905 | locus YJR016C, strain ILV3, active compounds read low 0.93 | locus YKL067W, strain YNK1, active compounds read low 0.74 | locus YKL193C, strain SDS22, active compounds read low 0.922 | locus YML070W, strain DAK1, active compounds read low 0.747 | locus YMR001C, strain CDC5, active compounds read low 0.919 | locus YMR277W, strain FCP1, active compounds read low 0.92 | locus YNL006W, strain LST8, active compounds read low 0.93 | locus YNL161W, strain CBK1, active compounds read low 0.929 | locus YNL183C, strain NPR1, active compounds read low 0.587 | locus YNL207W, strain RIO2, active compounds read low 0.916 | locus YNL222W, strain SSU72, active compounds read low 0.937 | locus YOL078W, strain AVO1, active compounds read low 0.928 | locus YOL136C, strain PFK27, active compounds read low 0.769 | locus YOR329C, strain SCD5, active compounds read low 0.931 | locus YPL209C, strain IPL1, active compounds read low 0.934 | locus YPR025C, strain CCL1, active compounds read low 0.935 | locus YPR106W, strain ISR1, active compounds read low 0.923 | locus YPR111W, strain DBF20, active compounds read low 0.927 | strain NNK1, active compounds read low 0.908 | strain TSCII, active compounds read low 0.934
active: locus YDR477W, strain SNF1, active compounds read low 0.503 | locus YGR040W, strain KSS1, active compounds read low 0.621 | locus YGR052W, strain FMP48, active compounds read low 0.552 | locus YGR092W, strain DBF2, active compounds read low 0.129 | locus YHR030C, strain SLT2, active compounds read low 0.381 | locus YHR079C, strain IRE1, active compounds read low 0.397 | locus YHR082C, strain KSP1, active compounds read low 0.587 | locus YHR205W, strain SCH9, active compounds read low 0.415 | locus YJL095W, strain BCK1, active compounds read low 0.448 | locus YJL157C, strain FAR1, active compounds read low 0.664 | locus YJR066W, strain TOR1 (second series), active compounds read low 0.588 | locus YJR066W, strain TOR1, active compounds read low 0.414 | locus YKL048C, strain ELM1, active compounds read low 0.594 | locus YKL101W, strain HSL1, active compounds read low 0.538 | locus YKL203C, strain TOR2, active compounds read low 0.454 | locus YLR113W, strain HOG1, active compounds read low 0.509 | locus YLR133W, strain CKI1, active compounds read low 0.52 | locus YLR403W, strain SFP1, active compounds read low 0.457 | locus YMR205C, strain PFK2 (second series), active compounds read low 0.609 | locus YNL020C, strain ARK1, active compounds read low 0.403 | locus YNL307C, strain MCK1 (second series), active compounds read low 0.286 | locus YOR061W, strain CKA2, active compounds read low 0.349 | locus YOR119C, strain RIO1, active compounds read low 0.476 | locus YOR231W, strain MKK1, active compounds read low 0.475 | locus YPL031C, strain PHO85, active compounds read low 0.547 | locus YPL153C, strain RAD53, active compounds read low 0.538 | locus YPL204W, strain HRR25, active compounds read low 0.63 | locus YPL256C, strain CLN2, active compounds read low 0.503

Source: PubChem BioAssay AID1159580 (chemical genetic matrix, 2015)
